In PubChem BioAssay:
Calls of active or inactive are those of the source. Unless noted, the rule behind the calls is not given here.

Key:
[1] = tested on: XIP peptide (Xip251-270) binding; test: small-molecule binders of XIP peptide, primary screen, biochemical, small-molecule microarray, fluorescence 635/667 nm, 0.1 µg/mL protein (AID 1182); details: fluorescent protein binding, 635 nm, higher = more signal, called active from +8 up or from −8 down
XIP peptide (Xip251-270) = test: small-molecule binders of XIP peptide, primary screen, biochemical, small-molecule microarray, fluorescence 635/667 nm, 0.5 µg/mL protein (AID 1183); details: small-molecule microarray binding, fluorescence 635 nm; higher = more signal
[2] = Plasmodium falciparum growth inhibition, primary screen, strain 3D7, DAPI fluorescence, 100 nL (AID 1184);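 note: parasites grown inside human red blood cells in medium with human serum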; details: P. falciparum 3D7 growth, 3 d, higher = more signal
[3] = target: Homeobox protein Hox-A13 (Mus musculus) (UniProt Q62424); test: inhibitors of HoxA13-DNA binding, primary screen, biochemical, fluorescence polarization, labeled oligonucleotide (AID 1185); details: 15 min, higher = more signal, called active from +8 up or from −8 down
Chain of Homeobox protein Hox-A13 (Mus musculus) (Q62424 whole entry, looked up): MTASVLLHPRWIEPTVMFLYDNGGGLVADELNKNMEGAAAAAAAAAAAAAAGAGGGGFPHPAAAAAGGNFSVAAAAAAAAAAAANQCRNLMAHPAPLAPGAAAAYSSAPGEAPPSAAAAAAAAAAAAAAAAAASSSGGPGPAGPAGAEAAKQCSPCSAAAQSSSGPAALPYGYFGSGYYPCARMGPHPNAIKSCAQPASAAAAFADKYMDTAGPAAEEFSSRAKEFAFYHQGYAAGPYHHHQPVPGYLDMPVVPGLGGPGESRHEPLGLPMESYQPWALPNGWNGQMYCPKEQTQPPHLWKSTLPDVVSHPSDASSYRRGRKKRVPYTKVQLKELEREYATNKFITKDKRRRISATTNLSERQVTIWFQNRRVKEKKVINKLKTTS

[4] = inhibitors of hydroxyurea-induced Chk1 phosphorylation, primary screen, imaging, HeLa, phospho-Chk1 antibody, percent positive cells (AID 1186); details: hydroxyurea-induced phospho-Chk1 immunofluorescence imaging, higher = more signal
[5] = inhibitors of hydroxyurea-induced Chk1 phosphorylation, primary screen, imaging, HeLa, phospho-Chk1 nuclear intensity (AID 1187); details: hydroxyurea-induced phospho-Chk1 immunofluorescence imaging, higher = more signal

| SMILES | composite z-score [1] | composite z-score (XIP peptide (Xip251-270)) | z-score [2] | z-score [3] | z-score [4] | z-score [5] |
| --- | --- | --- | --- | --- | --- | --- |
| C=C(C)[C@@H]1CC=C(C(O)C2C=CC3C(=O)NC(=O)C3N2Nc2ccccn2)CC1 (stereo not given in full) | 0.745 (inactive) | 0.718 | 0.982 | -3.65 (inactive) | 0.129 (inactive) | -0.126 (inactive) |
| COc1cc2c(cc1OC)CN(C(=O)[C@@H]1[C@H]3C(=O)O[C@H](c4ccccc4)[C@H](c4ccccc4)N3[C@H](c3ccccc3OCCO)[C@@]13C(=O)Nc1ccccc13)CC2 | 1.79 (inactive) | 0.829 | -2.18 | 0.829 (inactive) | 0.306 (inactive) | 0.876 (inactive) |
| COc1ccc([Si](C)(C)[C@H]2[C@H](CC(=O)N(CCO)Cc3ccccc3)O[C@@]3(C(=O)N(C)c4ccccc43)[C@@H]2C)cc1 | 0.0642 (inactive) | 0.369 | -0.134 | -6.95 (inactive) | -0.217 (inactive) | -0.251 (inactive) |
| Cc1ccc(N2C(=O)c3ccccc3[C@@H](C(=O)NCC(F)(F)F)[C@@H]2c2ccc(CO)cc2)nc1 | -0.118 (inactive) | -0.138 | -0.0188 | -0.71 (inactive) | -0.0128 (inactive) | 0.171 (inactive) |
| COCCOC(=O)N1C(=O)[C@@]2(c3cc(C#CCC(C(=O)OC)C(=O)OC)ccc31)[C@H](c1ccccc1OCCO)N1[C@H](c3ccccc3)[C@H](c3ccccc3)OC(=O)[C@H]1[C@@H]2C(=O)N1CCCCCCC1 | 0.856 (inactive) | 0.597 | -1.97 | 2.94 (inactive) | -0.304 (inactive) | -0.309 (inactive) |
| COCCOC(=O)N1C(=O)[C@@]2(c3cc(C#CCNC(N)=O)ccc31)[C@H](c1ccccc1OCCO)N1[C@H](c3ccccc3)[C@H](c3ccccc3)OC(=O)[C@H]1[C@@H]2C(=O)NC[C@H](O)c1ccccc1 | 0.88 (inactive) | 0.8 | -1.84 | -3.26 (inactive) | 0.0689 (inactive) | -0.158 (inactive) |
| COCCOC(=O)N1C(=O)[C@@]2(c3cc(C#CC4(O)CCCCCC4)ccc31)[C@H](C(=O)N1CCCCCCC1)[C@H]1C(=O)O[C@H](c3ccccc3)[C@H](c3ccccc3)N1[C@@H]2c1ccc(O)cc1 | 0.888 (inactive) | 0.683 | -2.19 | 3.51 (inactive) | -0.169 (inactive) | 0.085 (inactive) |
| COCC(=C=CC[C@H](O)c1ccc(OCCO)cc1)C[C@H](O)c1ccccn1 | 0.495 (inactive) | -0.246 | -1.14 | -5.63 (inactive) | -0.215 (inactive) | -0.0412 (inactive) |
| CC(C)(C)OC(=O)CC[C@]1(C(=O)N2CCCCC2)N=C(c2ccc(OCCCO)cc2)O[C@H]1c1ccccc1 | 1.24 (inactive) | 0.814 | -2.31 | -4.83 (inactive) | -0.478 (inactive) | -0.787 (inactive) |
| NC(=O)NCC#Cc1ccc2c(c1)[C@]1(C(=O)N2)[C@H](c2ccccc2OCCO)N2[C@H](c3ccccc3)[C@H](c3ccccc3)OC(=O)[C@H]2[C@@H]1C(=O)N1CCN(c2ncccn2)CC1 | 0.233 (inactive) | 0.763 | -2.34 | 0.487 (inactive) | 0.553 (inactive) | 1.5 (inactive) |
